Compound activity deposited in PubChem by National Center for Advancing Translational Sciences (NCATS).
GLS inh = inhibitors of human glutaminase (GLS). GLS enzymatic activity, qHTS titration. Potency, µM (titrated, usually from 45.5 µM), usual class: inhibitors. 0.21% of 410,000 active. AID 624170
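hKGA in 45 mM KH2PO4 pH 8.2, 0.02% Tween-20 with pin-transferred compounds; 1 mM L-glutamine (stock) plus glutamate oxidase/HRP/Amplex Red coupling added. Fluorescence read initially and after 30 min at RT.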
G9a inh = G9a (human) methyltransferase inhibition. Q96KQ7. G9a H3K9 monomethylation, AlphaScreen, 2 h. Potency, µM (highest dose often 102 µM), usual class: inhibitors. 8.8% of 350,000 active; note: nearly all actives have a fitted effect of over 75% in size
Target sequence (Q96KQ7 913-1193 limits assumed): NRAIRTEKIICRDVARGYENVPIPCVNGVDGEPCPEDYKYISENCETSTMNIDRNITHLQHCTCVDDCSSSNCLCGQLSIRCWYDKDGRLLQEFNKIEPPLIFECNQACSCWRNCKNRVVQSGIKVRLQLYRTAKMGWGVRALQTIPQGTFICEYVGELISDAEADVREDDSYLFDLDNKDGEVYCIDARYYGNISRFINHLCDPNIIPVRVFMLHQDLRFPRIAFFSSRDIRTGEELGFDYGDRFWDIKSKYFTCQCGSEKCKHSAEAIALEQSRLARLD
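Methyltransferase reactions run at room temperature for 2 h (20 nM enzyme, 500 nM biotin-H3K9 peptide, 20 uM SAM) after a 15 min compound preincubation; product detected by AlphaScreen beads and anti-H3K9me1 antibody.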
BAZ2B inh = blocks human BAZ2B; 4.4% of 360,000 active; Potency, µM (highest dose often 114 µM), most hits filed as inhibitors; AlphaScreen BAZ2B-H3K14Ac peptide displacement; AID 504333; note: nearly all actives have a fitted effect of over 60% in size
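Inhibition is scored as reduced AlphaScreen emission. The BAZ2B/b-H3(5-23)K14Ac complex (50 nM each) in PBS pH 7.4, 0.01% Tween-20 meets compound (up to 110 uM) for 30 min at RT before bead addition.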
HP1b chromo inh = HP1-beta chromodomain-methylated histone interaction inhibition; AlphaScreen HP1-beta / biotin-H3K9me3 peptide binding; 0.56% of 390,000 active; Potency, µM (series often up to 114 µM), actives largely listed as inhibitors; note: nearly all actives have a fitted effect of over 70% in size
Target sequence (P83916 whole entry, looked up): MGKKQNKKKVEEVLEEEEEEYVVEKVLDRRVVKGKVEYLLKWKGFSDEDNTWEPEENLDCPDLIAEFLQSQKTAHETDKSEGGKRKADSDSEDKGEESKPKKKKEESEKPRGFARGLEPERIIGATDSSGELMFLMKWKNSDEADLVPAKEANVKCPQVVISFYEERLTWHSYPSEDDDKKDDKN
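Compound inhibition of the preformed complex between 50 nM HP1-beta and 50 nM biotinylated H3K9me3 peptide was read by AlphaScreen. Buffer was PBS pH 7.4 with 0.01% Tween-20. Incubations ran 30 min at room temperature, with 10 ug/mL donor/acceptor beads.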
JMJD2A Tudor inh = inhibitors of human JMJD2A Tudor domain; 4.4% of 390,000 active; O75164; AlphaScreen JMJD2A-Tudor / H3K4me3 peptide binding; AID 504339; Potency, µM (titrated, usually from 114 µM), most hits filed as inhibitors; note: nearly all actives have a fitted effect of over 50% in size
Numbers stand for hits; . = inactive; ? = inconclusive; / = no result given; [ ] = another dose, or the depositor's remark. In the library only some 10% were active in any assay of this set; here they are far more common. Calls come from the whole dose curve; as a rule, active = well fitted curve in the direction sought with a large enough effect; inconclusive = small, poorly fitted or top-dose-only effect, or another doubt; inactive = no such curve, though single readings can be large; an effect the other way counts as inactive or inconclusive.

SMILES | GLS inh | G9a inh | BAZ2B inh | HP1b chromo inh | JMJD2A Tudor inh
CCOc1cccc2sc(N(CCN(C)C)C(=O)c3ccc4ccccc4c3)nc12 | . | 50µM | ? | . | ?
O=C(O)c1ccc(C=C(c2nc3ccccc3s2)c2nc3ccccc3s2)cc1 | . | ? | ? | . | ?
CCOC(=O)Cn1nc2oc(=O)c(CCN3CCN(c4ccccc4OC)CC3)c(C)c2c1C | . | / | / | / | /
Cc1cccc(-n2c(-c3ccncc3)n[nH]c2=S)c1C | . | / | . | . | 12.6µM
COC(=O)/C=C/c1ccc2c(c1)OCO2 | . | . | . | . | .
CCC(=O)N1CCc2cc(S(=O)(=O)NCCN3CCCCC3CC)ccc21 (centres undefined) | . | . | . | . | .
Cc1ccccc1C(=O)NC1CCN(CC(=O)Nc2ccc3c(c2)OCCO3)CC1 | . | . | . | . | .
CCCOc1ccc(Cc2nn3c(=O)/c(=C/c4ccco4)sc3nc2=O)cc1 | . | ? | . | . | 56µM
CCSC1=NS(=O)(=O)c2ccccc21 | / | / | / | / | .
Cc1ccsc1-c1nc(-c2ccccc2)c(-c2ccccc2)[nH]1 | . | .[12.7 µM] | . | . | .
Cc1ccc(SC(C)C(=O)Nc2ncn[nH]2)cc1 (centres undefined) | . | ? | 56µM | . | .
CCC[n+]1c2ccccc2cc2ccccc21 | ? | 3.55µM | 44.7µM | . | 20µM
CN(C)c1ccc(C=C2C=Cc3ccccc32)cc1 | . | / | / | ? | 14µM
Cc1csc(NC(=O)CSc2nnc(-c3cc(C)on3)o2)n1 | . | . | . | . | .
O=S(=O)(Nc1ccc2nc(N3CCOCC3)sc2c1)c1ccc(Cl)cc1 | . | 10µM | . | . | .
Cc1nc(C)c(C(=O)Nc2cccc(Cl)c2)o1 | . | . | . | . | .
COC(=O)c1c(NC(=O)c2cccs2)sc2c1CCC(C)C2 (centres undefined) | . | . | . | . | .
CC(C)NC(=O)N(C)C[C@H]1OCc2cnnn2CCCC(=O)N([C@H](C)CO)C[C@@H]1C | . | / | / | / | /
CCOC(=O)c1c(C)[nH]c(C)c1S(=O)(=O)N1CCCC(C(=O)Nc2ccc(C)cn2)C1 (centres undefined) | . | . | . | . | .
N=C1C(c2ccccc2)=C(O)CN1c1cccc(S(=O)(=O)N2CCOCC2)c1 | . | . | . | . | 20µM
CCOc1ccc(C2C(C(=O)c3ccc(C)o3)=C(O)C(=O)N2c2nc(C)c(C(=O)OC)s2)cc1 (centres undefined) | . | 10µM | . | . | ?
O=C(CSc1ncnc2sc3c(c12)CCCCC3)NCc1ccco1 | . | ? | ? | . | .
CC1(C)CC(=O)C/C(=N/NC(=O)C2CCN(S(=O)(=O)c3cccs3)CC2)C1 | . | . | . | . | .
COc1ccc(C=C2C=C(C(C)(C)C)C(=O)C(C(C)(C)C)=C2)cc1OC | . | / | 25µM | ? | 32µM
C(=C\c1nc2ccccc2[nH]1)/c1ccccc1 | . | . | . | . | .
SMILES | GLS inh | G9a inh | BAZ2B inh | HP1b chromo inh | JMJD2A Tudor inh
CCN(CC)CCOC(=O)c1ccc(NC(=O)CSc2nnc(-c3cccs3)n2CC)cc1 | . | / | / | . | .
Cc1ccc(C2=NN(S(=O)(=O)c3ccccc3)C(c3ccco3)C2)cc1 (centres undefined) | . | .[12.7 µM] | . | . | .
COn1c(=O)c(-c2cccc(Br)c2)[n+]([O-])c2ccccc21 | . | . | . | . | .
Cc1ccccc1NC(=O)CCC(=O)N/N=C/c1ccncc1 | . | 7.08µM | ? | . | .[11.4 µM]
O=C(Nc1ccc(C(=O)N2CCCCC2)cc1)c1cccs1 | . | . | . | . | .
COc1ccccc1C(=O)N1CCC(N2CCN(c3ccccc3OC)CC2)CC1 | . | 7.9µM | 50µM | ? | 18µM
C#CCOCCOCCOCCNc1nc(N2CCN(C(=O)[C@H](Cc3cc4ccccc4[nH]3)n3cc(C(N)CC(C)C)nn3)CC2)nc(N2CCN(C(=O)[C@H](CCC(=O)O)n3cc(C(N)[C@H](C)CC)nn3)CC2)n1 (some centres undefined) | . | .[12.7 µM] | 44.7µM | . | 56.2µM
CN(C)CCCN(C(=O)c1ccc(S(=O)(=O)N2CCCCCC2)cc1)c1nc2c(F)cc(F)cc2s1 | . | 44.7µM | ? | . | ?
CC(C)OC(=O)CC1C(=O)NCCN1C(=S)NC(=O)c1cccs1 (centres undefined) | . | 44.7µM | . | . | .
CCN(CC)c1ccc(NC(=S)NC(=O)C2CCC2)cc1 | . | 40µM | 22µM | ? | 45µM
